High-throughput results deposited in PubChem by several laboratories.
Sampled rows, rich in hits. Any-hit rate of the full collection: about 5%.
CHT PAM = allosteric activators of human choline transporter CHT; Q9GZV3; 0.49% of 310,000 active; B-score at 10 µM; CHT-expressing cells, membrane potential dye, choline EC20; hits give high values; LV-AA mutant CHT in HEK293 cells;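 active = initial fluorescence not abnormally high and integrated response B-score, plate-corrected, over 3 SD above library mean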
CHT block = human CHT choline transport inhibition | B-score at 10 µM | CHT-expressing cells, membrane potential dye, choline response; hits give low values | Q9GZV3 | 0.86% of 310,000 active | AID 488975;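 active = B-score over 3 SD under the library average, and starting fluorescence ratio not unusually high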;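 also: choline stimulus applied at its EC90 after an EC20 pre-addition; B-score computed on integrated fluorescence ratio after choline addition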
AI-2 QS modul = modulates the Vibrio harveyi AI-2 quorum sensing system; 0.4% of 300,000 active; Vibrio harveyi JMH597 AI-2 luminescence/OD600 ratio, 9 h; hits give low values; strain lacks LuxN and CqsS sensors; 0 = neutral-control median; activity change, % at 7.5 µM; in the data active = activity change below about -75%, passing the limit was not always enough;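 also: luminescence divided by OD600 gain over 9 h not by final OD600 alone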
PREPL inhibitor = inhibits the human prolyl oligopeptidase-like enzyme; Q4J6C6; recombinant PREPL, fluorescence polarization activity-based probe; inhibition, % at 5.96 µM; 0.68% of 320,000 active; AID 2751; in the data active = inhibition above about 43%;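 also: 0% = enzyme with DMSO and 100% = wells lacking enzyme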
Target sequence (Q4J6C6 whole entry, looked up): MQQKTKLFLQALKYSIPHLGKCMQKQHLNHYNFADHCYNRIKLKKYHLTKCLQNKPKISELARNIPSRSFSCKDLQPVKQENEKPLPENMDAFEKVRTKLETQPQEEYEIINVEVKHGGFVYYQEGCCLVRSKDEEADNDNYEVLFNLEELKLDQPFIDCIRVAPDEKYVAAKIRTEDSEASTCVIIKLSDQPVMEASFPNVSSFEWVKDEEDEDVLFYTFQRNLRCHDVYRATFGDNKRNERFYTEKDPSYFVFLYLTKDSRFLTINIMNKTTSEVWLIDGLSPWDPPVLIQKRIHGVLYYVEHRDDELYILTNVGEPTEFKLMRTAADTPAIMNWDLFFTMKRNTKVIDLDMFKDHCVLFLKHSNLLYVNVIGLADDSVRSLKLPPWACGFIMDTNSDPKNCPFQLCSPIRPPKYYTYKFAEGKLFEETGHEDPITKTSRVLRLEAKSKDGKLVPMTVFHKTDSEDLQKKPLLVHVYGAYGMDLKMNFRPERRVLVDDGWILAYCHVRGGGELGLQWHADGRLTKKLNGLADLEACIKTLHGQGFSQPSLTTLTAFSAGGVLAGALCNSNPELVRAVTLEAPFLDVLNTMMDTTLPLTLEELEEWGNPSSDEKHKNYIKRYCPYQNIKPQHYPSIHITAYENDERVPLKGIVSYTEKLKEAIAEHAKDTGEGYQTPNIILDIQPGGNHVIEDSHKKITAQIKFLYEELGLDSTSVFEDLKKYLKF
ALR H2O2 inh = inhibitors of human sulfhydryl oxidase ALR; purified ALR, DTT oxidation, H2O2 HRP-luminol luminescence; P55789; inhibition, % (test concentration not listed); 3.8% of 290,000 active;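 active = mean replicate inhibition above about 79%, with every replicate also reaching it, limit read from the data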
CHT activ conf = confirmation of human choline transporter (CHT) activators; shares compounds with CHT PAM; CHT-expressing cells, membrane potential dye fluorescence (FDSS); % of choline EC20–EC90 response window; HEK293 expressing CHT LV-AA mutant; choline added at its EC20; activation, % at 10 µM; 91% of 2,500 active; AID 504833;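 active = primary screen active, with duplicate mean activation above negative control mean plus 3 SD, cut at about 11% in these data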
HEK293 MP dye = CHT activator counter-screen hit in parental HEK293 cells; membrane potential dye fluorescence (FDSS); measured after EC20 choline addition; shares compounds with CHT PAM; AID 623908; 62% of 2,500 active; ratio readout change at 10 µM, hits read low;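 active = duplicate-averaged ratio beyond 3 SD from buffer wells, up or down, though filed actives are nearly all decreases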
* hit, by the source's call; ! = not confirmed by another sample.

Results for Cc1ccc(-n2c(C)cc(/C=N/NC(=O)c3ccc(CN4CCOCC4)cc3)c2C)cc1 ?
CHT PAM: inactive; CHT block: inactive; AI-2 QS modul: 9; PREPL inhibitor: 6; ALR H2O2 inh: 10

Results for Cc1cnc(C(=O)OCc2cc(=O)n3c(C)cccc3n2)cn1 ?
PREPL inhibitor: 19; ALR H2O2 inh: 4

Results for CN(Cc1ccc(F)cc1)C(=O)c1sccc1-c1ccccc1 ?
CHT PAM: 6.7*; CHT block: inactive; AI-2 QS modul: 7; ALR H2O2 inh: -7; CHT activ conf: 37*; HEK293 MP dye: inactive

What do the screens show for `O=C(NC1CC(=O)N(c2ccc(F)cc2)C1)C(=O)c1c[nH]c2ccccc12` (stereo unspecified)?
CHT PAM: inactive; CHT block: inactive; AI-2 QS modul: -2; PREPL inhibitor: 10; ALR H2O2 inh: -2

What do the screens show for `O=C(O)CSCC(=O)Nc1cc(C(F)(F)F)ccc1Cl`?
CHT PAM: inactive; CHT block: inactive; AI-2 QS modul: -1; PREPL inhibitor: -3; ALR H2O2 inh: -16

What do the screens show for `CCCCNc1ccc(C(CC(N)=O)NC(=O)c2ccccc2)cc1[N+](=O)[O-]` (stereo unspecified)?
CHT PAM: inactive; CHT block: inactive; AI-2 QS modul: 5; PREPL inhibitor: 10; ALR H2O2 inh: 0

How did CCN1CCc2c(sc(NC(=O)c3ccc(S(=O)(=O)N4CCOCC4)cc3)c2C(N)=O)C1 do in these assays?
CHT PAM: 7.8*; CHT block: inactive; AI-2 QS modul: 21; PREPL inhibitor: -15; ALR H2O2 inh: -12; CHT activ conf: 38*; HEK293 MP dye: -41*

How did Cc1ccc(-c2cn(-c3ccccc3)c3[n+]2CCCS3)cc1 do in these assays?
CHT PAM: 6.6*!; CHT block: inactive; AI-2 QS modul: 26; PREPL inhibitor: 2; ALR H2O2 inh: -4; CHT activ conf: 50*; HEK293 MP dye: -23*

What do the screens show for `COc1ccc(/C=N/Nc2ccccn2)cc1OC`?
CHT PAM: inactive; CHT block: inactive; AI-2 QS modul: 8; PREPL inhibitor: 18; ALR H2O2 inh: 99*; CHT activ conf: 42*; HEK293 MP dye: -43*

What do the screens show for `CCOC(=O)c1c(NC(=O)Cc2ccccc2)sc2c1CCN(CC)C2`?
CHT PAM: inactive; CHT block: inactive; AI-2 QS modul: 15; PREPL inhibitor: -6; ALR H2O2 inh: 0; CHT activ conf: 34*; HEK293 MP dye: -35*

What do the screens show for `CCOC(=O)N1CCN(C(=O)CNC(=O)c2ccc(Br)o2)CC1`?
CHT PAM: inactive; CHT block: inactive; AI-2 QS modul: 12; ALR H2O2 inh: -1

Results for CCOC(=O)c1c[nH]c2c(Cl)ccc(Cl)c2c1=O ?
CHT PAM: 7.2*; CHT block: inactive; AI-2 QS modul: 25; PREPL inhibitor: 12; ALR H2O2 inh: 0; CHT activ conf: 69*; HEK293 MP dye: -64*

What do the screens show for `CCOC(=O)N1CCN(C(=O)CS(=O)Cc2nc(-c3ccc(C)cc3)oc2C)CC1` (stereo unspecified)?
CHT PAM: inactive; CHT block: inactive; AI-2 QS modul: 19; PREPL inhibitor: 8

Results for Cc1ccc(CC(=O)O/N=C(\N)Cc2ccc([N+](=O)[O-])cc2)cc1 ?
CHT PAM: inactive; CHT block: inactive; AI-2 QS modul: 9; PREPL inhibitor: 18; ALR H2O2 inh: 35

Results for O=C(CNC1=NCCC1)c1ccc2c(c1)OCCO2 ?
CHT PAM: inactive; CHT block: inactive; AI-2 QS modul: 1; PREPL inhibitor: 7; CHT activ conf: 36*; HEK293 MP dye: -28*

How did O=C(CN1CCCCC1)N1CCN(c2ccccc2)CC1 do in these assays?
CHT PAM: inactive; CHT block: inactive; AI-2 QS modul: 8; PREPL inhibitor: 3; ALR H2O2 inh: 37

What do the screens show for `Cc1nnc2sc(-c3cccc(NC(=O)c4cccnc4)c3)nn12`?
CHT PAM: 7.9*; CHT block: inactive; AI-2 QS modul: 18; PREPL inhibitor: -3; ALR H2O2 inh: 2; CHT activ conf: 35*; HEK293 MP dye: -49*

How did COc1cc(C(=O)NCC(c2cccs2)N2CCOCC2)cc(Br)c1OCc1ccccc1 (stereo unspecified) do in these assays?
PREPL inhibitor: 1; ALR H2O2 inh: -4

Results for CCn1c(CNC(=O)c2ccccc2F)nnc1SCC(=O)Nc1nncs1 ?
CHT PAM: inactive; CHT block: inactive; AI-2 QS modul: 27; PREPL inhibitor: 5; ALR H2O2 inh: -1

How did O=C(NC1CCCC1)C(c1ccc(F)cc1)N(Cc1ccc(F)cc1)C(=O)c1ccn[nH]1 (stereo unspecified) do in these assays?
CHT PAM: inactive; CHT block: inactive; AI-2 QS modul: 14; PREPL inhibitor: 5; ALR H2O2 inh: 0; CHT activ conf: 25*; HEK293 MP dye: inactive

How did CC(C)C(OC(=O)c1nsc(Cl)c1Cl)C(=O)NCc1ccccc1 (stereo unspecified) do in these assays?
CHT PAM: inactive; CHT block: inactive; AI-2 QS modul: 24; PREPL inhibitor: -7; ALR H2O2 inh: -5

What do the screens show for `CCOC(=O)c1ccccc1NC(=O)COc1coc(CN2CCc3ccccc32)cc1=O`?
CHT PAM: inactive; CHT block: inactive; AI-2 QS modul: 20; PREPL inhibitor: -8; ALR H2O2 inh: 51; CHT activ conf: 26*; HEK293 MP dye: inactive

Results for CC(Sc1nnnn1C)C(=O)NC1CCCC1 (stereo unspecified) ?
PREPL inhibitor: 15; ALR H2O2 inh: -1

What do the screens show for `Cc1cc(NC(=O)CSc2nc3c(cc2C#N)CCC3)no1`?
CHT PAM: inactive; CHT block: inactive; AI-2 QS modul: 7; PREPL inhibitor: -3

What do the screens show for `CCOc1cc(CNCCSc2nnnn2C)cc(Br)c1OCc1ccccc1`?
CHT PAM: 7*; CHT block: inactive; AI-2 QS modul: 14; PREPL inhibitor: -34; ALR H2O2 inh: -21; CHT activ conf: 15*; HEK293 MP dye: inactive

How did CCOc1cc(C2C(C(=O)OC)=CN(Cc3ccc(Cl)cc3)C=C2C(=O)OC)ccc1O do in these assays?
CHT PAM: inactive; CHT block: inactive; AI-2 QS modul: 13; PREPL inhibitor: 30; CHT activ conf: 20*; HEK293 MP dye: inactive

What do the screens show for `COc1ccc(CNCCC(c2ccccc2)c2ccc(OC(C)C)cc2)cc1OC` (stereo unspecified)?
CHT PAM: 7.5*; CHT block: inactive; AI-2 QS modul: 27; PREPL inhibitor: -11; ALR H2O2 inh: -7; CHT activ conf: 8; HEK293 MP dye: inactive
